Reference: PubChem BioAssay (EPA / NIEHS)
Calls of active or inactive are those of the source. The calls were made as follows: active = hit-call score of the fitted dose curve at least 0.9, where 1 is the maximum; inactive = score below 0.9.

Columns and labels:
[1] = read-out: Monokine induced gamma interferon (MIG), CXCL9 (gene 4283); test: BSK_3C_MIG: BioMAP Diversity Plus: 3C Assay for Monokine induced gamma interferon (MIG) Biomarker Activity (AID 2283021); conditions: primary human endothelial cells (HUVEC); actives raise or lower the signal
Procedure, shortened: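 ELISA-measured MIG in dosed HUVEC 3C cultures at 24 h, analysed by bidirectional fitting with DMSO defining baseline activity.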

[2] = BSK_3C_SRB: Viability Assessment in the BioMAP Diversity Plus: 3C Assay (AID 2283023); conditions: primary human endothelial cells (HUVEC);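 also: fitted both ways against DMSO so a hit may be signal rise or drop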
Procedure, shortened: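 Human umbilical vein endothelial cells in the 3C system, treated 24 h. Total protein measured by 0.1% sulforhodamine B staining after 10% TCA fixation, read at 560 nm; bidirectional fit versus DMSO.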

[3] = BSK_3C_Vis: BioMAP Diversity Plus: 3C Assay for Morphology Visualization (AID 2283025); conditions: primary human endothelial cells (HUVEC);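 also: fitted both ways so gain or loss versus DMSO counts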;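 as to AC50: light microscopy image of cell morphology used as background control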
Procedure, shortened: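 Light-microscopy morphology readout, 24 h exposure, human primary umbilical vein endothelium; analysed relative to DMSO with bidirectional fitting.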

[4] = read-out: Pselectin, SELP (gene 6403); test: BSK_4H_Pselectin: BioMAP Diversity Plus: 4H Assay for Pselectin Biomarker Activity (AID 2283026); conditions: primary human endothelial cells (HUVEC); actives raise or lower the signal
Procedure, shortened: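 Bidirectional fits against DMSO gave the endpoint. Cells: primary human umbilical vein endothelium, chemical-treated for 24 h before ELISA detection of P-selectin.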

[5] = BSK_4H_SRB: Viability Assessment in the BioMAP Diversity Plus: 4H Assay (AID 2283027); conditions: primary human endothelial cells (HUVEC);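 also: cells exposed to compound for 24 h before staining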
Procedure, shortened: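 HUVEC, 24 h post-dose; 10% TCA fix, 0.1% SRB stain, A560 nm. Total protein = overt cytotoxicity, parallel to biomarker read. Bidirectional fit vs DMSO baseline.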

[6] = BSK_BE3C_SRB: Viability Assessment in the BioMAP Diversity Plus: BE3C Assay (AID 2283028); conditions: primary human bronchial epithelial cells
Procedure, shortened: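 Human bronchial epithelial primary cells in confluent culture, 24 h after chemical dosing; total protein by 0.1% SRB staining after 10% TCA fixation, read at 560 nm. Bidirectional fitting versus DMSO baseline.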

[7] = read-out: Thrombomodulin, THBD (gene 7056); test: BSK_3C_Thrombomodulin: BioMAP Diversity Plus: 3C Assay for Thrombomodulin Biomarker Activity (AID 2283029); conditions: primary human endothelial cells (HUVEC); actives raise or lower the signal
Procedure, shortened: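 In a multiplexed primary-cell system, human umbilical vein endothelium received chemical and was assayed 24 h later for thrombomodulin by ELISA. Parallel cultures were SRB-stained (0.1% SRB after 10% TCA fixation, read at 560 nm) to flag cytotoxicity.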

[8] = read-out: Urokinase-type plasminogen activator receptor (uPAR), PLAUR (gene 5329); test: BSK_4H_uPAR: BioMAP Diversity Plus: 4H Assay for Urokinase-type plasminogen activator receptor (uPAR) Biomarker Activity (AID 2283030); conditions: primary human endothelial cells (HUVEC); actives raise or lower the signal
Procedure, shortened: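 Human umbilical vein endothelial cells in the 4H system, 24 h after chemical dosing. Cell-surface uPAR measured by ELISA, fitted in both directions versus DMSO; cytotoxicity checked by SRB total protein in parallel cultures.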

[9] = read-out: Vascular endothelial growth factor receptor 2 (Homo sapiens) (UniProt P35968); test: BSK_4H_VEGFRII: BioMAP Diversity Plus: 4H Assay for Vascular endothelial growth factor receptor 2 (VEGFR2) Biomarker Activity (AID 2283031); conditions: primary human endothelial cells (HUVEC); actives raise or lower the signal
Procedure, shortened: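 Primary human umbilical vein endothelial cells (4H system), 24 h exposure; cell-surface VEGFR2 measured by ELISA. Bidirectional fitting versus DMSO; cytotoxicity checked in parallel by SRB total-protein staining.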

[10] = read-out: Human Leukocyte Antigen - DR isotype (HLADR), HLA-DRA (gene 3122); test: BSK_BE3C_HLADR: BioMAP Diversity Plus: BE3C Assay for Human Leukocyte Antigen - DR isotype (HLADR) Biomarker Activity (AID 2283032); conditions: primary human bronchial epithelial cells; actives raise or lower the signal
Procedure, shortened: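 BioMAP BE3C format: human bronchial epithelium, 24 h compound treatment, ELISA detection of HLA-DR, with bidirectional analysis relative to DMSO.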

[11] = read-out: Interferon-gamma inducible Protein 10 (IP10), CXCL10 (gene 3627); test: BSK_BE3C_IP10: BioMAP Diversity Plus: BE3C Assay for Interferon-gamma inducible Protein 10 (IP10) Biomarker Activity (AID 2283034); conditions: primary human bronchial epithelial cells; actives raise or lower the signal
Procedure, shortened: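 BE3C cells (human bronchial epithelial, primary); 24 h exposure; ELISA for IP-10; DMSO-referenced bidirectional fit.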

[12] = read-out: Monokine induced gamma interferon (MIG), CXCL9 (gene 4283); test: BSK_BE3C_MIG: BioMAP Diversity Plus: BE3C Assay for Monokine induced gamma interferon (MIG) Biomarker Activity (AID 2283035); conditions: primary human bronchial epithelial cells; actives raise or lower the signal;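 also: MIG protein measured by ELISA in BE3C cultures after 24 h of dosing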
Procedure, shortened: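 Dose cells (human primary bronchial epithelial), incubate 24 h, quantify MIG by ELISA, then fit concentration–response in both directions relative to DMSO control.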

[13] = read-out: Transforming growth factor beta 1 (TGFb1), TGFB1 (gene 7040); test: BSK_BE3C_TGFb1: BioMAP Diversity Plus: BE3C Assay for Transforming growth factor beta 1 (TGFb1) Biomarker Activity (AID 2283036;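 also: TGF-b1 protein level measured by ELISA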); conditions: primary human bronchial epithelial cells; actives raise or lower the signal
Procedure, shortened: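 TGF-b1 measured via ELISA, 24 h after chemical dosing of human bronchial epithelial cells (BE3C). Overt cytotoxicity assessed in parallel by SRB (0.1%, TCA-fixed, 560 nm); analysis bidirectional relative to DMSO.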

[14] = read-out: Plasminogen activator inhibitor-1 (PAI1), SERPINE1 (gene 5054); test: BSK_BE3C_PAI1: BioMAP Diversity Plus: BE3C Assay for Plasminogen activator inhibitor-1 (PAI1) Biomarker Activity (AID 2283037); conditions: primary human bronchial epithelial cells; actives raise or lower the signal
Procedure, shortened: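 In this multiplexed primary-cell system, bronchial epithelial cells receive test chemical and are sampled at 24 h. PAI-1 is read by ELISA, with DMSO serving as negative control for bidirectional fitting.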

[15] = read-out: Urokinase-type plasminogen activator receptor (uPAR), PLAUR (gene 5329); test: BSK_BE3C_uPAR: BioMAP Diversity Plus: BE3C Assay for Urokinase-type plasminogen activator receptor (uPAR) Biomarker Activity (AID 2283039); conditions: primary human bronchial epithelial cells; actives raise or lower the signal;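 also: cells exposed to compound for one day before measurement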
Procedure, shortened: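 Chemically treated human bronchial epithelial cells (lung primary) are assayed for uPAR by ELISA after 24 h, with data fitted in both directions using DMSO as negative control.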

[16] = read-out: Interleukin-6 (IL6), IL6 (gene 3569); test: BSK_CASM3C_IL6: BioMAP Diversity Plus: CASM3C Assay for Interleukin-6 (IL6) Biomarker Activity for (AID 2283040); conditions: primary human coronary artery smooth muscle cells; actives raise or lower the signal
[17] = read-out: Vascular cell adhesion molecule 1 (VCAM1), VCAM1 (gene 7412); test: BSK_4H_VCAM1: BioMAP Diversity Plus: 4H Assay for Vascular cell adhesion molecule 1 (VCAM1) Biomarker Activity (AID 2283033); conditions: primary human endothelial cells (HUVEC); actives raise or lower the signal;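 also: cell-surface VCAM-1 protein measured by ELISA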
Procedure, shortened: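 In this human endothelial (HUVEC) system, biomarker ELISA was run 24 h after compound addition, and total protein in parallel wells was assessed by SRB at 560 nm; DMSO served as negative control.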

[18] = read-out: urokinase plasminogen activator (uPA), PLAU (gene 5328); test: BSK_BE3C_uPA: BioMAP Diversity Plus: BE3C Assay for urokinase plasminogen activator (uPA) Biomarker Activity (AID 2283038); conditions: primary human bronchial epithelial cells; actives raise or lower the signal;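 also: uPA protein level quantified by ELISA in cell cultures; uPA read one day after compound addition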
Procedure, shortened: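 Primary human bronchial epithelial cells, uPA measured by ELISA 24 h after dosing. Bidirectional change relative to DMSO; cytotoxicity checked in parallel cultures by sulforhodamine B total-protein staining.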

[19] = read-out: Matrix Metallopeptidase 1 (MMP1), MMP1 (gene 4312); test: BSK_BE3C_MMP1: BioMAP Diversity Plus: BE3C Assay for Matrix Metallopeptidase 1 (MMP1) Biomarker Activity (AID 2283024); conditions: primary human bronchial epithelial cells; actives raise or lower the signal
Procedure, shortened: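 In this multiplexed primary-cell system, human bronchial epithelium received chemicals for 24 h before an ELISA for MMP1. Values reflect bidirectional fits normalised to the DMSO baseline.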

Measured: AC50

COC(=O)NS(=O)(=O)c1ccc(N)cc1
not listed: [17] | [18] | [19]
inactive: all other assays above

Nc1c(Cl)c(F)nc(OCC(=O)O)c1Cl
not listed: [19]
inactive: all other assays above

COP(=S)(OC)SCn1nnc2ccccc2c1=O
active: [4] 35.1 µM
not listed: [18] | [19]
inactive: all other assays above

O=c1n(Cl)c(=O)n(Cl)c(=O)n1Cl
not listed: [18] | [19]
inactive: all other assays above

C=C(C)CN(CC)c1c([N+](=O)[O-])cc(C(F)(F)F)cc1[N+](=O)[O-]
active: [2] 30 µM | [3] 20 µM
not listed: [17] | [19]
inactive: all other assays above

COc1ccc(-c2ccccc2)cc1NNC(=O)OC(C)C
not listed: [17] | [18]
inactive: all other assays above

CC(C)Oc1cccc(NC(=O)c2ccccc2C(F)(F)F)c1
active: [2] 11.6 µM
not listed: [17] | [18]
inactive: all other assays above

Cc1c(COC(=O)[C@@H]2[C@H](/C=C(\Cl)C(F)(F)F)C2(C)C)cccc1-c1ccccc1
active: [2] 11.7 µM | [3] 0.28 µM | [4] 12.3 µM | [7] 4.98 µM
not listed: [17] | [19]
inactive: all other assays above

O=C(Nc1ccccc1-c1ccc(Cl)cc1)c1cccnc1Cl
active: [3] 39 µM | [10] 5.32 µM
not listed: [17] | [18] | [19]
inactive: all other assays above
